Data taken from the supplement of paper PMC12669797.
Several values for one entry are separate records, joined by “and”; a condition that tells them apart may be missing. Equal entries are not always repeated. Structures can show the parent of a compound that is named as a salt. ± gives the standard deviation of the averaged measurements.

What follows are compounds tested on ES2 (assay: cell viability relative to DMSO control (MTS) (fraction of DMSO control); higher = more viable cells / less growth inhibition). Details: 10 µM; 48 h.
Summary of the method: (§1)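 TOV-21G and ES2 clear cell carcinoma cells were plated in 96-well plates at 5000 cells per well, grown for 24 h, and then exposed to a 367-compound […] library at a final concentration of 10 µM, with vehicle alone in control wells. An MTS assay (CellTiter 96 AQueous One Solution) was read 48 h later according to the manufacturer's protocol. Viability is reported as a fraction of the vehicle control.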

SMILES	cell viability
O=CN1CCN(c2ccc(/C=C3\C(=O)Nc4ccccc43)cc2)CC1	1.13
Cn1c(=O)c2nc[nH]c2n(C)c1=O [Theophylline]	0.452
CCOC(=O)C(C)(C)Oc1ccc(Cl)cc1 [Clofibrate]	1.35
N#C/C(=C(/N)Sc1ccccc1N)c1cccc(C(O)c2ccncc2)c1 (configuration not stated) [MEK inhibitor I]	0.866
CCN1/C(=C/C(C)=O)Sc2ccc(OC)cc21	0.857
CC#C[C@]1(O)CC[C@H]2[C@@H]3CCC4=CC(=O)CCC4=C3[C@@H](c3ccc(N(C)C)cc3)C[C@@]21C [Mifepristone]	1.04
COc1ccc(COc2ccc(Cc3cnc(N)nc3N)cc2OC)cc1 [cFMS Receptor Tyrosine Kinase Inhibitor]	0.942
O=c1cc(N2CCOCC2)oc2c(-c3ccccc3)cccc12	0.666 and 0.627
Cn1cnc2c(NCc3ccccc3)nc(NCCO)nc21 [Olomoucine]	1.25 ± 0.25
CCN(CC)CC(=O)Nc1c(C)cccc1C [Lidocaine]	1.1
O=Nc1c(-c2c(O)[nH]c3ccccc23)[nH]c2ccccc12 [indirubin-3'-monoxime]	0.696
C[n+]1cc2c3c(ccc2c2ccc4cc5c(cc4c21)OCO5)OCO3 [Sanguinarine]	0.385
Clc1ccccc1CNCC1CCC(CNCc2ccccc2Cl)CC1 (configuration not stated)	0.789
C[C@H](NC(=O)/C(C#N)=C/c1cccc(Br)n1)c1ccccc1	0.347
CC(ONC(=O)c1cc(C(F)(F)F)cc(C(F)(F)F)c1)C(=O)Nc1ccc(Cl)cc1 (configuration not stated)	1.24
O=C(Cc1ccccc1)Nc1c2c(nc3ccccc13)N(Cc1ccccc1)CC2	0.96
CCCCCCCCCCCCCCOc1ccc(C(=O)O)o1	1.21
CC(C)CC(NC(=O)CNC(=O)OCc1ccccc1)C(=O)NC(Cc1ccccc1)C(=O)CCl (configuration not stated)	0.398

SMILES	cell viability
O=c1c2ccccc2[nH]c(=S)n1CCN1CCC(=C(c2ccc(F)cc2)c2ccc(F)cc2)CC1 [Diacylglycerol kinase inhibitor II]	1.09
COc1cc2nc(N3CCCN(C)CC3)nc(NC3CCN(Cc4ccccc4)CC3)c2cc1OC	0.42
O=C(Nc1cccc(Nc2nccc(Nc3cccc(C(F)(F)F)c3)n2)c1)C1CC1 [Aurora kinase inhibitor III]	0.94
O=c1cc(-c2ccccc2)oc2cc(O)c(O)c(O)c12 [Baicalein]	0.916
CCCCC[C@H](CC(=O)NO)C(=O)N[C@H](C(=O)N1CCC[C@H]1CO)C(C)C [Actinonin]	1
Cc1cc([N+](=O)[O-])ccc1NS(=O)(=O)c1cc(Cl)ccc1Cl	0.894
COc1ccc(C2=N[C@@H](c3ccc(Cl)cc3)[C@@H](c3ccc(Cl)cc3)N2C(=O)N2CCNC(=O)C2)c(OC(C)C)c1 [Nutlin-3]	0.825
c1cc(CN2CCCNCCNCCCNCC2)ccc1CN1CCCNCCNCCCNCC1 [AMD3100 octahydrochloride]	1.4
Cc1[nH]c(/C=C2\C(=O)Nc3ccc(S(=O)(=O)N(C)c4cccc(Cl)c4)cc32)c(C)c1C(=O)N1CCN(C)CC1	0.402
Cc1c[nH]c(/C=C2\C(=O)Nc3ccccc32)c1CCC(=O)O	1.1
O=C([O-])c1ccccc1O.[Na+] [Sodium salicylate]	0.785
CC1=C(/C=C/C(C)=C/C=C/C(C)=C/C(=O)O)C(C)(C)CCC1 [tretinoin]	1.01
Nc1cccc(-c2cc3c(Oc4cccc(O)c4)ncnc3[nH]2)c1	0.586
CCOC(=O)C1=C(N)Oc2ccc(Br)cc2C1C(C#N)C(=O)OCC (configuration not stated)	1.04
O=C1C(SCCO)=C(SCCO)C(=O)c2ccccc21	0.962
CCOc1nc(NC(=O)Cc2cc(OC)ccc2OC)cc(N)c1C#N [JNK inhibitor VIII]	1.09
O=Nc1c(-c2c(O)[nH]c3cc(Br)ccc23)[nH]c2ccccc12 [GSK-3 inhibitor IX]	0.643
CC(/C=C/C(=O)NO)=C\[C@@H](C)C(=O)c1ccc(N(C)C)cc1 [Trichostatin A]	0.343

Each compound was assayed on TOV-21G in the same assay as above. Details: 10 µM; 48 h.
Summary of the method: as §1

SMILES	cell viability
O=CN1CCN(c2ccc(/C=C3\C(=O)Nc4ccccc43)cc2)CC1	1.2
Cn1c(=O)c2nc[nH]c2n(C)c1=O [Theophylline]	0.772
CCOC(=O)C(C)(C)Oc1ccc(Cl)cc1 [Clofibrate]	1.03
N#C/C(=C(/N)Sc1ccccc1N)c1cccc(C(O)c2ccncc2)c1 (configuration not stated) [MEK inhibitor I]	0.898
CCN1/C(=C/C(C)=O)Sc2ccc(OC)cc21	1.01
CC#C[C@]1(O)CC[C@H]2[C@@H]3CCC4=CC(=O)CCC4=C3[C@@H](c3ccc(N(C)C)cc3)C[C@@]21C [Mifepristone]	0.846
COc1ccc(COc2ccc(Cc3cnc(N)nc3N)cc2OC)cc1 [cFMS Receptor Tyrosine Kinase Inhibitor]	1.01
O=c1cc(N2CCOCC2)oc2c(-c3ccccc3)cccc12	0.52 and 0.519
Cn1cnc2c(NCc3ccccc3)nc(NCCO)nc21 [Olomoucine]	1.27 ± 0.17
CCN(CC)CC(=O)Nc1c(C)cccc1C [Lidocaine]	1.4
O=Nc1c(-c2c(O)[nH]c3ccccc23)[nH]c2ccccc12 [indirubin-3'-monoxime]	0.491
C[n+]1cc2c3c(ccc2c2ccc4cc5c(cc4c21)OCO5)OCO3 [Sanguinarine]	0.253
Clc1ccccc1CNCC1CCC(CNCc2ccccc2Cl)CC1 (configuration not stated)	1.03
C[C@H](NC(=O)/C(C#N)=C/c1cccc(Br)n1)c1ccccc1	0.392
CC(ONC(=O)c1cc(C(F)(F)F)cc(C(F)(F)F)c1)C(=O)Nc1ccc(Cl)cc1 (configuration not stated)	1.21
O=C(Cc1ccccc1)Nc1c2c(nc3ccccc13)N(Cc1ccccc1)CC2	0.839
CCCCCCCCCCCCCCOc1ccc(C(=O)O)o1	0.947
CC(C)CC(NC(=O)CNC(=O)OCc1ccccc1)C(=O)NC(Cc1ccccc1)C(=O)CCl (configuration not stated)	0.479

SMILES	cell viability
O=c1c2ccccc2[nH]c(=S)n1CCN1CCC(=C(c2ccc(F)cc2)c2ccc(F)cc2)CC1 [Diacylglycerol kinase inhibitor II]	1.13
COc1cc2nc(N3CCCN(C)CC3)nc(NC3CCN(Cc4ccccc4)CC3)c2cc1OC	0.454
O=C(Nc1cccc(Nc2nccc(Nc3cccc(C(F)(F)F)c3)n2)c1)C1CC1 [Aurora kinase inhibitor III]	0.573
O=c1cc(-c2ccccc2)oc2cc(O)c(O)c(O)c12 [Baicalein]	0.821
CCCCC[C@H](CC(=O)NO)C(=O)N[C@H](C(=O)N1CCC[C@H]1CO)C(C)C [Actinonin]	0.848
Cc1cc([N+](=O)[O-])ccc1NS(=O)(=O)c1cc(Cl)ccc1Cl	1.14
COc1ccc(C2=N[C@@H](c3ccc(Cl)cc3)[C@@H](c3ccc(Cl)cc3)N2C(=O)N2CCNC(=O)C2)c(OC(C)C)c1 [Nutlin-3]	0.413
c1cc(CN2CCCNCCNCCCNCC2)ccc1CN1CCCNCCNCCCNCC1 [AMD3100 octahydrochloride]	1.38
Cc1[nH]c(/C=C2\C(=O)Nc3ccc(S(=O)(=O)N(C)c4cccc(Cl)c4)cc32)c(C)c1C(=O)N1CCN(C)CC1	0.639
Cc1c[nH]c(/C=C2\C(=O)Nc3ccccc32)c1CCC(=O)O	1.08
O=C([O-])c1ccccc1O.[Na+] [Sodium salicylate]	1.27
CC1=C(/C=C/C(C)=C/C=C/C(C)=C/C(=O)O)C(C)(C)CCC1 [tretinoin]	1.51
Nc1cccc(-c2cc3c(Oc4cccc(O)c4)ncnc3[nH]2)c1	1.03
CCOC(=O)C1=C(N)Oc2ccc(Br)cc2C1C(C#N)C(=O)OCC (configuration not stated)	0.998
O=C1C(SCCO)=C(SCCO)C(=O)c2ccccc21	0.861
CCOc1nc(NC(=O)Cc2cc(OC)ccc2OC)cc(N)c1C#N [JNK inhibitor VIII]	1.12
O=Nc1c(-c2c(O)[nH]c3cc(Br)ccc23)[nH]c2ccccc12 [GSK-3 inhibitor IX]	0.36
CC(/C=C/C(=O)NO)=C\[C@@H](C)C(=O)c1ccc(N(C)C)cc1 [Trichostatin A]	0.355
